Results from PubChem BioAssay (Tox21).
Records with an inconclusive call do not appear. Where a call stands in place of a potency, no number is given. Values without a mark were called inactive. Active and inactive are the calls of the source. Calls follow the shape of the full dose curve.

target: Muscarinic acetylcholine receptor M1 (Homo sapiens) (UniProt P11229); assay: Cholinergic receptor muscarinic 1 (CHRM1) small molecule antagonists, cell-based qHTS assay (AID 1963588); details: CHRM1-CHO antagonist mode, calcium flux fluorescence; series mostly up to 61.5 µM; also: nearly all actives have a fitted effect of over 40% in size
Description: National Center for Advancing Translational Sciences [NCATS]
Division of Preclinical Innovation [DPI]
U.S. Environmental Protection Agency [EPA]
National Institutes of Environmental Health Sciences [NIEHS]
National Toxicology Program [NTP]
U.S. Food and Drug Administration [FDA]
The CHRM1 is a muscarinic receptor. This receptor plays a crucial role in learning and memory processes and has long been identified as a promising therapeutic target for the improvement of cognitive decline in Alzheimer's disease (AD). The CHRM1-CHO cell line stably expressing human muscarinic acetylcholine receptor M1 (CHRM1) can be used for screening agonists and antagonists of interactions between CHRM1 and its ligands. The CHRM1-CHO Calcium Flux Assay is a homogeneous fluorescence-based assay for detecting the intracellular calcium level using FDSS kinetic plate reader system.
Tox21 Assay Protocol Summary:
CHRM1-CHO cells were dispensed at 1000 cells/3uL/well in 1536-well black-clear bottom plates using a Multidrop Dispenser. After the assay plates were incubated at a 37 C/5% CO2 incubator for 18 h, 3 uL of Dye Loading Buffer was transferred to the assay plate by a Flying Reagent Dispenser. The assay plates were incubated at 37 C for 1h. For antagonist mode, 23 nL of compounds dissolved in DMSO, positive controls or DMSO only was transferred to the assay plate by a pin tool. After 5 min incubation at room temperature, 1.5 uL of acetylcholine at 50nM was added to each well. The fluorescence intensity in the plates was measured using FDSS 7000EX kinetic plate reader for 3 min at 1 sec intervals. Each test compound was measured at 15 concentrations in three independent runs.
Potency is read from the fitted curve at half-maximal effect.

Muscarinic acetylcholine receptor M1 (Homo sapiens), sequence (P11229 whole entry, looked up): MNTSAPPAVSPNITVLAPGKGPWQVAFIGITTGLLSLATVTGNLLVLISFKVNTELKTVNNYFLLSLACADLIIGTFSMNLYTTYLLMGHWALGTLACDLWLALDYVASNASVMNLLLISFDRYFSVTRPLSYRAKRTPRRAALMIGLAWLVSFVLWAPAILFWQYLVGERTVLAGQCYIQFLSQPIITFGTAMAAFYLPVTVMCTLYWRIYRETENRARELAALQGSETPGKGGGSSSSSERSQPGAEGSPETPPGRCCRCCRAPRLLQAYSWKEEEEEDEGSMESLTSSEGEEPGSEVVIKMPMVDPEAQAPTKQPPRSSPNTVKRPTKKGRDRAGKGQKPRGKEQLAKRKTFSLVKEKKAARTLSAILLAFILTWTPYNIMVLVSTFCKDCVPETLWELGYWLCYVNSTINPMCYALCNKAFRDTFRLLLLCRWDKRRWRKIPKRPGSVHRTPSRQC

Q: For Cc1ccc(C(N)=O)cc1N, which Potency is on record?
A: inactive

Q: For C=C(C)C(=O)OCC, which Potency is on record?
A: inactive

Q: For COC(=O)c1cc(Cl)cc(Cl)c1, which Potency is on record?
A: inactive

Q: With C=C(C)C(=O)OCCOCCOC(=O)C(=C)C as the compound, how does the Potency read?
A: inactive

Q: For CCOC(=O)COc1ccc2c(C)c(CCN(CC)CC)c(=O)oc2c1Cl, which Potency is on record?
A: 2.59 µM (active)

Q: CC/C=C\CCCCCO was tested. Which Potency did it give?
A: inactive

Q: Which Potency does the source give for CCCCCCCCC(=O)OCC(C)OC(=O)CCCCCCCC (stereo not given) here?
A: inactive

Q: Which Potency does the source give for CCO[Si](CCC1CCC2OC2C1)(OCC)OCC (stereo not given) here?
A: inactive

Q: Which Potency does the source give for O=C1C=CC(=O)N1c1ccccc1 here?
A: inactive

Q: Which Potency does the source give for O=C(O)c1ccc(-n2nc(-c3ccccc3O)nc2-c2ccccc2O)cc1 here?
A: inactive

Q: With NCCc1ccn[nH]1 as the compound, how does the Potency read?
A: inactive

Q: With O=C(O)CN(CCN(CC(=O)O)CC(=O)O)CC(=O)O as the compound, how does the activity, negative = inhibition read?
A: 37.7% [at 2.17 µM]

Q: CC1=NN(c2cccc(S(=O)(=O)O)c2)C(=O)C1 was tested. Which Potency did it give?
A: inactive

Q: For O=C(O)COc1ccc2ccccc2c1, which Potency is on record?
A: inactive

Q: How did the Potency turn out when O=[N+]([O-])c1ccc(O)cc1C(F)(F)F was run?
A: inactive

Q: With Cc1onc(-c2c(Cl)cccc2Cl)c1C(=O)Cl as the compound, how does the Potency read?
A: inactive

Q: C=CCCC(=O)O was tested. Which Potency did it give?
A: inactive

Q: C1=CC2C3C=CC(C3)C2C1 (stereo not given) was tested. Which Potency did it give?
A: inactive

Q: CCn1c(=O)c2c(nc(/C=C/c3ccc(OC)c(OC)c3)n2C)n(CC)c1=O was tested. Which Potency did it give?
A: inactive

Q: For O=C(Nc1cccc([N+](=O)[O-])c1)c1cc2ccccc2cc1O, which Potency is on record?
A: inactive

Q: How did the Potency turn out when CC(C)c1ccc2ncccc2c1 was run?
A: inactive

Q: COC(=O)/C=C/C(C)=C\C=C\C(C)=C\C=C\C=C(C)\C=C\C=C(C)\C=C\C(=O)O was tested. Which Potency did it give?
A: inactive

Q: CC[C@H](C)COC(=O)/C=C/c1ccc(N=Cc2ccc(OC)cc2)cc1 was tested. Which Potency did it give?
A: inactive

Q: How did the Potency turn out when C[C@]12CCC(=O)C=C1CC[C@H]1[C@@H]3CC[C@](O)(C(=O)CO)[C@@]3(C)C[C@H](O)[C@@]12F was run?
A: inactive

Q: How did the Potency turn out when CC[N+](CC)(CC)CCOc1ccc(/C=C/c2ccccc2)cc1 was run?
A: 1.16 µM (active)

Q: With CCCC1CCC(=O)CC1 as the compound, how does the Potency read?
A: inactive

Q: Which Potency does the source give for CN(C)C(=O)COC(=O)Cc1ccc(OC(=O)c2ccc(N=C(N)N)cc2)cc1 here?
A: inactive

Q: For CC1CCN(CCCC(=O)c2ccc(F)cc2)CC1, which Potency is on record?
A: inactive

Q: For CCc1c(C)[nH]c2c1C(=O)C(CN1CCOCC1)CC2 (stereo not given), which Potency is on record?
A: inactive

Q: Which Potency does the source give for Oc1ccc(Cc2ccccc2)cc1 here?
A: inactive

Q: Which Potency does the source give for CCCCCCOC(=O)c1ccccc1 here?
A: inactive

Q: How did the Potency turn out when C=C(C)[C@@H]1CC=C(C)CC1 was run?
A: inactive

Q: O=C(c1ccccc1)c1cc(Cl)ccc1O was tested. Which Potency did it give?
A: 20 µM (active)

Q: With CCC(C)OC(=O)N1CCCCC1CCO (stereo not given) as the compound, how does the Potency read?
A: inactive

Q: For C=C1C(=C/C=C2\CCC[C@]3(C)[C@@H]([C@H](C)/C=C/[C@@H](O)C4CC4)CC[C@@H]23)C[C@@H](O)C[C@@H]1O, which Potency is on record?
A: inactive

Q: CC(=O)/C=C/C=C1/C2CCC(C2)C1(C)C (stereo not given) was tested. Which Potency did it give?
A: inactive

Q: NC1=NCC2c3ccccc3Cc3ccccc3N12 (stereo not given) was tested. Which Potency did it give?
A: inactive

Q: For COc1cc(NCc2ccc3nc(N)nc(N)c3c2C)cc(OC)c1OC, which Potency is on record?
A: inactive

Q: Which Potency does the source give for CCCC/C=C/C=C\C=O here?
A: inactive

Q: For CC(=O)Oc1ccc(C(=C2CCCCC2)c2ccc(OC(C)=O)cc2)cc1, which Potency is on record?
A: inactive
